Data on 13 compounds can be found in PubChem BioAssay.

Active and inactive are the calls of the source. Unless noted, how the calls were made is not given here.

The nature of assay [1]: resazurin metabolic signal in HepG2 cells – cell-based, resazurin fluorescence, 24 h, PK04 Diversity Set, profiling panel (AID 1172). Further: test concentration not given here. To be noted: HepG2 viability, higher = more signal. Background: The colour change of resazurin is a common sign of viable cells or microbes.
The nature of assay [2]: budding yeast growth changes without added modifier – OD600, strain BY4716, 24 h, basal condition, primary screen (AID 1173). The conditions noted are these: S. cerevisiae BY4716 growth, OD600, 24 h; higher = more signal, called active from +8 up or from −8 down.
Assay [3] in a line: viability profiling in MM1S myeloma cells – cell-based, resazurin fluorescence, basal, 24 h, PK04 Diversity Set, profiling panel (AID 1174). Further: test concentration not given here. The conditions noted are these: higher = more signal, called active from +8 up or from −8 down.
Assay [4] has as its target Dihydroorotate dehydrogenase (quinone), mitochondrial (Plasmodium falciparum (isolate 3D7)) (UniProt Q08210). Put plainly: inhibition of P. falciparum DHODH – biochemical, C-terminal His tag, absorbance 600 nm, primary screen (AID 1175).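 Further: recombinant parasite enzyme with a five histidine tag at its C terminus; test concentration not given here.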 To be noted: PfDHODH enzyme, DCIP absorbance 600 nm; higher = more signal, called active from +8 up or from −8 down.
The nature of assay [5]: inhibition of PAO1 biofilm formation – strain PAO1, LB-PBS medium, absorbance 600 nm, primary screen (AID 1176). Further: test concentration not given here. To be noted: P. aeruginosa PAO1 growth/biofilm, A600, 12 h; higher = more signal.
A short description of assay [6]: growth modulation of vineyard yeast isolate – strain RM11-1a, OD600, basal, 24 h, primary screen (AID 1177).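 Further: cultures grown under basal conditions with no added stressor; test concentration not given here.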 The conditions noted are these: S. cerevisiae RM11-1a growth, OD600, 24 h; higher = more signal, called active from +8 up or from −8 down.
Assay [7] can be described thus: growth of efflux-deficient E. coli DRC39 – strain DRC39, OD650, 24 h, E. coli filamentation inducers, primary screen (AID 1178).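 Further: growth measured as culture turbidity by optical density at 650 nm; test concentration not given here.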 To be noted: E. coli DRC39 acrAB, higher = more signal, called active from +8 up or from −8 down.
A short description of assay [8]: growth of efflux-deficient E. coli DRC39 – strain DRC39, OD650, 48 h, E. coli filamentation inducers, primary screen (AID 1179).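 Further: screen aims at cell division blockers that make cells filament.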 To be noted: E. coli DRC39 delta-acrAB growth, higher = more signal, called active from +8 up or from −8 down.
The nature of assay [9]: viability profiling in RPMI8226 myeloma cells – cell-based, resazurin fluorescence, basal, 24 h, PK04 Diversity Set, profiling panel (AID 1180).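 Further: RPMI8826 multiple myeloma cell line at 5000 cells per well; test concentration not given here.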 The conditions noted are these: higher = more signal.
Assay [10] has as its target E3 ubiquitin-protein ligase XIAP (Homo sapiens) (UniProt P98170). Put plainly: small molecules binding XIAP protein – biophysical, small-molecule microarray, fluorescence 635 nm, primary screen (AID 1181).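 Further: score merges 667 nm emission and signal to noise over triplicate slides.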 To be noted: higher = more signal.

Sequence of Dihydroorotate dehydrogenase (quinone), mitochondrial (Plasmodium falciparum (isolate 3D7)) (Q08210 whole entry, looked up): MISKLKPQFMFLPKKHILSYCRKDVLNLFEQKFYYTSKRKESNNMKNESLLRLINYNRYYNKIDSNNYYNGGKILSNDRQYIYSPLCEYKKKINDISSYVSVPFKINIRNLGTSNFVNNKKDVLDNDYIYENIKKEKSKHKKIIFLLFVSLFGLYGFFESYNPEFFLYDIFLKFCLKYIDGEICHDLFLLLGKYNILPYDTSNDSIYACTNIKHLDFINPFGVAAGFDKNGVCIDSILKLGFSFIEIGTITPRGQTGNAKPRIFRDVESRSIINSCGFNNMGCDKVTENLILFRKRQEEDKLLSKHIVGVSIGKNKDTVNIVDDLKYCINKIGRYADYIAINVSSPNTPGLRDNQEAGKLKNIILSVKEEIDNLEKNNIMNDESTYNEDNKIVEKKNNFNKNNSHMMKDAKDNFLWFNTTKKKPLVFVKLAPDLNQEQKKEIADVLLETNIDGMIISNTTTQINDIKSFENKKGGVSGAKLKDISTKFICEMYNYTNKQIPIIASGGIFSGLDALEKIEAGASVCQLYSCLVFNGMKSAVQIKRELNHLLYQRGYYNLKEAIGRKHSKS
Sequence of E3 ubiquitin-protein ligase XIAP (Homo sapiens) (P98170 whole entry, looked up): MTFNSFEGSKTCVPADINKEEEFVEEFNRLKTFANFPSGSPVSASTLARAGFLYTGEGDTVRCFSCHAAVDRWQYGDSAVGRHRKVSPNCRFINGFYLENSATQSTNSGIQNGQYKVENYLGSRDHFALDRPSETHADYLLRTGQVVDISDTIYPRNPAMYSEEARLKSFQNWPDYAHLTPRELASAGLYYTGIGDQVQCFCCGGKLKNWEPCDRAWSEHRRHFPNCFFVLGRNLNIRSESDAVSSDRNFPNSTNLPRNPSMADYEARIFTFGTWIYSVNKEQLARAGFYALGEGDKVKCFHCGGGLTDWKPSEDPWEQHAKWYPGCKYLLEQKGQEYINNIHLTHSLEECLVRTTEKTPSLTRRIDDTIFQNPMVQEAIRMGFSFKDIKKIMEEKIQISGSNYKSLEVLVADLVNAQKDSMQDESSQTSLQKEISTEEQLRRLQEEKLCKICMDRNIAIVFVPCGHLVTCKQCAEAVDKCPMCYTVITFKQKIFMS

Consider `CN1C(=O)C2C=CC(C(O)c3c(F)cccc3Cl)N(Nc3ccccc3)C2C1=O` (stereo not given), for which the z-score was -0.203 in assay [1]; -1.03 (inactive) in assay [2]; -0.682 (inactive) in assay [3]; 0.627 (inactive) in assay [5]; -0.284 (inactive) in assay [6]; -1.11 (inactive) in [7]. Also, the z-score in [8] was -0.618 (inactive); in assay [9], -0.679. For the same compound, the composite z-score is 0.061 (inactive) in assay [4] and 0.0651 in assay [10].

Take `COCCOC(=O)N1C(=O)[C@@]2(c3cc(C#CC4(O)CCCCCC4)ccc31)[C@H](C(N)=O)[C@H]1C(=O)O[C@H](c3ccccc3)[C@H](c3ccccc3)N1[C@@H]2c1ccc(O)cc1`: the z-score in assay [1] was 0.061; in assay [2] it was -0.676 (inactive); in assay [3], -0.907 (inactive); in assay [5] it was 0.51 (inactive); in assay [6] it was 0.389 (inactive); in assay [7], -0.0029 (inactive). Also, the results for the z-score in assay [8] and in assay [9] were 0.761 (inactive) and -1.73, respectively. The composite z-score in assay [4] is -0.942 (inactive); in [10], -0.144.

Turning to `CCOC(=O)C1=CC[C@@H](c2ccccc2)N(S(=O)(=O)c2ccc(C)cc2)C1`, the z-score was -0.842 in [1]; 1.39 (inactive) in assay [2]; -1.31 (inactive) in assay [3]; 0.465 (inactive) in assay [5]; 1.82 (inactive) in assay [6]; -0.866 (inactive) in assay [7]. Moreover, the figures for the z-score in assay [8] and in [9] were -0.869 (inactive) and -2.53, respectively. Moreover, the composite z-score is 0.806 (inactive) in [4] and 0.0975 in [10].

For `COc1ccc(C(O)C2C=CC3C(=O)N(c4ccccc4)C(=O)C3N2Nc2ccc(C#N)cc2)c2ccccc12` (stereo not given), the z-score in assay [1] is -1.47; in [2], -1.74 (inactive); in [3] it was -0.293 (inactive); in assay [5] it was 1.55 (inactive); in assay [6], -0.993 (inactive); in assay [7], -0.483 (inactive). The z-score is 0.161 (inactive) in assay [8] and -0.55 in [9]. Besides, the composite z-score in assay [4] was 0.397 (inactive); in assay [10], 0.39.

For `COc1ccc(NN2C(C(O)c3ccccn3)C=CC3C(=O)N(C4CCCCC4)C(=O)C32)cc1` (stereo not given), the z-score in [1] is 1.64; in assay [2], -0.774 (inactive); in assay [3], 0.583 (inactive); in [5], 0.574 (inactive); in [6], 0.219 (inactive); in [7], -0.416 (inactive). The z-score in assay [8] was 0.824 (inactive); in assay [9], 0.974. The composite z-score in assay [4] is 1.25 (inactive); in [10], -0.308.

As for `CC(C)c1ccc(NN2C(C(O)c3ccco3)C=CC3C(=O)N(c4ccccc4)C(=O)C32)cc1` (stereo not given), the z-score in assay [1] is -0.517; in assay [2] it was -2.51 (inactive); in [3], -1.23 (inactive); in assay [5], 1.07 (inactive); in [6], 0.921 (inactive); in assay [7], -0.609 (inactive). The z-score in [8] was 0.245 (inactive); in [9] it was -0.695. Also, the composite z-score in [4] was 0.325 (inactive); in assay [10] it was -0.0026.

Consider `COc1cc2c(cc1OC)CN(C(=O)[C@H]1[C@@H]3C(=O)O[C@@H](c4ccccc4)[C@@H](c4ccccc4)N3[C@@H](c3ccc(OCCO)cc3)[C@]13C(=O)Nc1ccc(C#CC4(O)CCCCCC4)cc13)CC2`, for which the z-score in assay [1] was 0.0686; in assay [2], 1.19 (inactive); in assay [3] it was 0.122 (inactive); in assay [5] it was 2.91 (inactive); in assay [6], 3.28 (inactive); in assay [7] it was 0.457 (inactive). Moreover, the z-score is 1.25 (inactive) in [8] and 0.378 in assay [9]. Further, the composite z-score is -0.143 (inactive) in assay [4] and -0.0011 in [10].

In the case of `COc1ccc([Si](C)(C)[C@H]2[C@H](CCO)O[C@@]3(C(=O)N(Cc4cccc(N5CCCCC5=O)c4)c4ccccc43)[C@@H]2C)cc1`, the z-score is -4.02 in assay [1]; -0.732 (inactive) in assay [2]; -7.24 (inactive) in assay [3]; 0.969 (inactive) in [5]; 4.44 (inactive) in assay [6]; 1.83 (inactive) in assay [7]. The z-score is 1.26 (inactive) in [8] and -4.57 in [9]. For the same compound, the composite z-score is -2.94 (inactive) in [4] and -0.031 in assay [10].

As for `CCOC(=O)C[C@H]1[C@H](OC(=O)c2ccccc2-c2ccccc2)[C@@H](NC(=O)CC(C)C)c2cc(OCCCO)ccc2N1C(=O)c1ccc2ccccc2n1`, the z-score is -0.208 in assay [1]; 0.706 (inactive) in assay [2]; 0.0612 (inactive) in assay [3]; -0.483 (inactive) in assay [5]; -0.078 (inactive) in assay [6]; -0.418 (inactive) in [7]. The z-score was -0.0818 (inactive) in assay [8] and -0.0139 in assay [9]. Besides, the composite z-score in [4] was -0.112 (inactive); in [10] it was 0.0993.

In the case of `[N-]=[N+]=Nc1ccccc1C[C@@]1(C(=O)O)N=C(c2ccc(OCCCO)cc2)O[C@@H]1c1ccccc1`, the z-score in assay [1] was 1.06; in assay [2], -2.01 (inactive); in assay [3] it was -0.161 (inactive); in assay [5], 0.342 (inactive); in [6] it was -0.583 (inactive); in assay [7], -0.26 (inactive). Besides, the z-score is -0.523 (inactive) in assay [8] and 0.229 in assay [9]. Besides, the results for the composite z-score in assay [4] and in assay [10] were 0.624 (inactive) and 0.427, respectively.

For `NC(=O)N1C(=O)C2C(C1=O)C1C=C(c3ccc(CO)cc3)C2C(C2CC2)N1Cc1sc2ccccc2c1Cl` (stereo not given), the z-score in assay [1] is -0.131; in assay [2], -2.55 (inactive); in [3], -1.06 (inactive); in assay [5], -0.836 (inactive); in assay [6] it was -0.484 (inactive); in assay [7], 0.927 (inactive). Besides, the z-score in assay [8] was 0.112 (inactive); in [9], -1.23. Further, the composite z-score is -2.67 (inactive) in assay [4] and -0.117 in [10].

In the case of `CC(C)NC(=O)[C@@]1(C)c2ccccc2C(=O)N(C(C)C)[C@H]1c1ccc(CO)cc1`, the z-score in [1] is -1.1; in assay [2], -0.106 (inactive); in assay [3], -0.822 (inactive); in assay [5], 0.972 (inactive); in assay [6], -0.553 (inactive); in assay [7] it was 0.0378 (inactive). Besides, the z-score was -0.611 (inactive) in assay [8] and -0.43 in [9]. For the same compound, the composite z-score is 0.127 (inactive) in [4] and 0.0982 in assay [10].

For the compound `COc1ccc(C(O)C2C=CC3C(=O)N(C)C(=O)C3N2N2CCCCC2)cc1` (stereo not given), the z-score is -0.197 in assay [1]; 0.381 (inactive) in assay [2]; -0.8 (inactive) in assay [3]; 0.49 (inactive) in assay [5]; -0.378 (inactive) in assay [6]; -0.584 (inactive) in [7]. For the same compound, the z-score was -0.858 (inactive) in [8] and -0.267 in assay [9]. The results for the composite z-score in assay [4] and in assay [10] were 0.0624 (inactive) and 0.0728, respectively.
